Read-out in experiment [1]: Interleukin-8 (IL8), CXCL8 (gene 3576)
Description: BSK_CASM3C_IL8: BioMAP Diversity Plus: CASM3C Assay for Interleukin-8 (IL8) Biomarker Activity (AID 2283042).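 Note: IL-8 protein level quantified by ELISA.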 Particulars: primary human coronary artery smooth muscle cells; actives raise or lower the signal.

Read-out in experiment [2]: Human Leukocyte Antigen - DR isotype (HLADR), HLA-DRA (gene 3122)
Description: BSK_CASM3C_HLADR: BioMAP Diversity Plus: CASM3C Assay for Human Leukocyte Antigen - DR isotype (HLADR) Biomarker Activity (AID 2283043).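 Note: cell-surface HLA-DR protein level quantified by ELISA.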 Particulars: primary human coronary artery smooth muscle cells; actives raise or lower the signal.

Read-out in experiment [3]: Macrophage colony-stimulating factor (MCSF), CSF1 (gene 1435)
Description: BSK_CASM3C_MCSF: BioMAP Diversity Plus: CASM3C Assay for Macrophage colony-stimulating factor (MCSF) Biomarker Activity (AID 2283044).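 Note: M-CSF protein amount quantified by ELISA after 24 h exposure.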 The conditions noted are these: primary human coronary artery smooth muscle cells; actives raise or lower the signal.

Read-out in experiment [4]: Low-density lipoprotein receptor (LDLR), LDLR (gene 3949)
Description: BSK_CASM3C_LDLR: BioMAP Diversity Plus: CASM3C Assay for Low-density lipoprotein receptor (LDLR) Biomarker Activity (AID 2283045).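 Note: LDLR protein level on the cell surface quantified by ELISA.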 Particulars: primary human coronary artery smooth muscle cells; actives raise or lower the signal.

Read-out in experiment [5]: Monocyte Chemoattractant Protein-1 (MCP1), CCL2 (gene 6347)
Description: BSK_CASM3C_MCP1: BioMAP Diversity Plus: CASM3C Assay for Monocyte Chemoattractant Protein-1 (MCP1) Biomarker Activity (AID 2283046).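 Note: MCP-1 level quantified by ELISA 24 h after dosing.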 The conditions noted are these: primary human coronary artery smooth muscle cells; actives raise or lower the signal.

Experiment [6] is described as follows: BSK_CASM3C_Proliferation: Cell Proliferation Assessment in the BioMAP Diversity Plus: CASM3C Assay (AID 2283047).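 Note: sulforhodamine B total protein stain as relative cell number at 560 nm; sub-confluent cells exposed 48 h before staining; fitted both ways against DMSO so gain or loss of cell number.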 Particulars: primary human coronary artery smooth muscle cells.
Read-out in experiment [7]: Monokine induced gamma interferon (MIG), CXCL9 (gene 4283)
Description: BSK_CASM3C_MIG: BioMAP Diversity Plus: CASM3C Assay for Monokine induced gamma interferon (MIG) Biomarker Activity (AID 2283048).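 Note: MIG protein level measured by ELISA.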 The conditions noted are these: primary human coronary artery smooth muscle cells; actives raise or lower the signal.

Read-out in experiment [8]: serum amyloid A (SAA), SAA1 (gene 6288)
Description: BSK_CASM3C_SAA: BioMAP Diversity Plus: CASM3C Assay for serum amyloid A (SAA) Biomarker Activity (AID 2283049).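 Note: SAA protein level quantified by ELISA.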 The conditions noted are these: primary human coronary artery smooth muscle cells; actives raise or lower the signal.

Experiment [9] can be described thus: BSK_CASM3C_SRB: Viability Assessment in the BioMAP Diversity Plus: CASM3C Assay (AID 2283050).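 Note: cells exposed to compound for 24 h.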 Particulars: primary human coronary artery smooth muscle cells.
Read-out in experiment [10]: Thrombomodulin, THBD (gene 7056)
Description: BSK_CASM3C_Thrombomodulin: BioMAP Diversity Plus: CASM3C Assay for Thrombomodulin Biomarker Activity (AID 2283051).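 Note: thrombomodulin protein level measured by ELISA 24 h after dosing.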 Particulars: primary human coronary artery smooth muscle cells; actives raise or lower the signal.

Read-out in experiment [11]: Tissue Factor, F3 (gene 2152)
Description: BSK_CASM3C_TissueFactor: BioMAP Diversity Plus: CASM3C Assay for Tissue Factor Biomarker Activity (AID 2283052).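 Note: cell surface tissue factor protein level read by ELISA.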 The conditions noted are these: primary human coronary artery smooth muscle cells; actives raise or lower the signal.

Read-out in experiment [12]: Interferon-gamma inducible Protein 10 (IP10), CXCL10 (gene 3627)
Description: BSK_hDFCGF_IP10: BioMAP Diversity Plus: hDFCGF Assay for Interferon-gamma inducible Protein 10 (IP10) Biomarker Activity (AID 2283053). Particulars: primary human foreskin fibroblasts; actives raise or lower the signal. A digest of the protocol: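 Primary human foreskin fibroblasts exposed to chemicals for 24 h. IP-10 measured by ELISA; changes fitted bidirectionally against DMSO baseline.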

Read-out in experiment [13]: Urokinase-type plasminogen activator receptor (uPAR), PLAUR (gene 5329)
Description: BSK_CASM3C_uPAR: BioMAP Diversity Plus: CASM3C Assay for Urokinase-type plasminogen activator receptor (uPAR) Biomarker Activity (AID 2283054).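 Note: cell-surface uPAR protein level quantified by ELISA.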 Particulars: primary human coronary artery smooth muscle cells; actives raise or lower the signal.

Read-out in experiment [14]: Vascular cell adhesion molecule 1 (VCAM1), VCAM1 (gene 7412)
Description: BSK_CASM3C_VCAM1: BioMAP Diversity Plus: CASM3C Assay for Vascular cell adhesion molecule 1 (VCAM1) Biomarker Activity (AID 2283055).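 Note: VCAM-1 protein level quantified by ELISA on the cells.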 Particulars: primary human coronary artery smooth muscle cells; actives raise or lower the signal.

Read-out in experiment [15]: Collagen III, COL3A1 (gene 1281)
Description: BSK_hDFCGF_CollagenIII: BioMAP Diversity Plus: hDFCGF Assay for Collagen III Biomarker Activity (AID 2283056). The conditions noted are these: primary human foreskin fibroblasts; actives raise or lower the signal. A digest of the protocol: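 hDFCGF primary human dermal fibroblasts; 24 h chemical exposure; collagen III by ELISA; bidirectional curve fit vs DMSO baseline (gain or loss of signal).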

Read-out in experiment [16]: Epidermal growth factor receptor (EGFR), EGFR (gene 1956)
Description: BSK_hDFCGF_EGFR: BioMAP Diversity Plus: hDFCGF Assay for Epidermal growth factor receptor (EGFR) Biomarker Activity (AID 2283057). Particulars: primary human foreskin fibroblasts; actives raise or lower the signal. Put shortly:
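Primary human foreskin fibroblasts (hDFCGF system), sampled 24 h after dosing; EGFR quantified by ELISA. Bidirectional fit relative to DMSO baseline; SRB total-protein staining in parallel cultures for cytotoxicity.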

Experiment [17] can be described thus: BSK_hDFCGF_Proliferation: Cell Proliferation Assessment in the BioMAP Diversity Plus: hDFCGF Assay (AID 2283059).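 Note: curves fitted for both rise and fall of signal versus DMSO baseline.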 The conditions noted are these: primary human foreskin fibroblasts. Put shortly: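 Sub-confluent human foreskin fibroblast cultures receive test chemical […]. Relative cell number is quantified by sulforhodamine B staining (0.1%, after 10% TCA fixation) at 560 nm, with bidirectional fitting referenced to DMSO.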

Read-out in experiment [18]: Macrophage colony-stimulating factor (MCSF), CSF1 (gene 1435)
Description: BSK_hDFCGF_MCSF: BioMAP Diversity Plus: hDFCGF Assay for Macrophage colony-stimulating factor (MCSF) Biomarker Activity (AID 2283060). Particulars: primary human foreskin fibroblasts; actives raise or lower the signal. Put shortly:
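ELISA read-out of M-CSF in human dermal foreskin fibroblast cultures, 24 h after chemical dosing; gain or loss of signal fitted bidirectionally relative to DMSO baseline.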

Read-out in experiment [19]: Interleukin-8 (IL8), CXCL8 (gene 3576)
Description: BSK_hDFCGF_IL8: BioMAP Diversity Plus: hDFCGF Assay for Interleukin-8 (IL8) Biomarker Activity (AID 2283058). Particulars: primary human foreskin fibroblasts; actives raise or lower the signal. Put shortly:
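ELISA read-out of IL-8 from primary human foreskin fibroblast cultures taken 24 h after dosing; values are bidirectional fits relative to DMSO vehicle.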

Experiment [20] can be described thus: BSK_hDFCGF_SRB: Viability Assessment in the BioMAP Diversity Plus: hDFCGF Assay (AID 2283061).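 Note: cells exposed to compound for 24 h before the read.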 Particulars: primary human foreskin fibroblasts. Put shortly: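 Primary human foreskin fibroblasts; 24 h post-dose; fixed 10% TCA, stained 0.1% SRB, A560 read; total protein as overt cytotoxicity measure; curves fit bidirectionally vs DMSO control.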

The values that follow come from PubChem BioAssay (EPA / NIEHS).

A word on the AC50: it is the concentration at which the activity in the assay is half-maximal.

The source holds several records for some structures; these can differ, active in one and inactive in another. Active and inactive are the calls of the source. Rule for the calls: active = hit-call score of the fitted dose curve at least 0.9, where 1 is the maximum; inactive = score below 0.9.

Regarding `CCCCCCCCC(=O)O`, the result in [1], in experiment [2], in [3], in experiment [4], in experiment [5] and in experiment [6] was inactive. Also, the outcome in experiment [7], in experiment [8], in experiment [9], in experiment [10], in experiment [11] and in experiment [12] was inactive. The outcome in [13], in [14], in experiment [15], in [16], in experiment [17] and in experiment [18] was inactive.
In the case of `c1ccc2c(c1)ccc1ccccc12`, the result in experiment [1], in experiment [2], in experiment [3], in experiment [4], in experiment [5] and in experiment [6] was inactive. Besides, the outcome in [7], in experiment [8], in experiment [9], in experiment [10], in [11] and in experiment [12] was inactive. In addition, the result in experiment [13], in experiment [14], in experiment [15], in [16], in experiment [19] and in experiment [17] was inactive. Besides, the result in experiment [18] and in experiment [20] was inactive.
As to `O=C(O)Cc1cc(I)c(Oc2cc(I)c(O)c(I)c2)c(I)c1`, the result in [1], in experiment [2], in experiment [3], in experiment [4], in experiment [5] and in experiment [6] was inactive. The result in [7], in [8], in [9], in [10], in experiment [11] and in experiment [13] was inactive. Also, the half-maximal activity concentration (AC50) in experiment [12] is 8.02 µM (active); in experiment [14], 13.4 µM (active); in experiment [15] it was 4.05 µM (active); in [16] it was 7.78 µM (active); in experiment [19], 22.2 µM (active); in experiment [17] it was 13.4 µM (active). Also, the concentration at half-maximal activity (AC50) is 14 µM (active) in experiment [18] and 12.2 µM (active) in experiment [20].
In the case of `COCC(C)O` (stereo not given), the outcome in experiment [1], in experiment [2], in [3], in experiment [4], in [5] and in experiment [6] was inactive. Also, the outcome in [7], in experiment [8], in experiment [9], in experiment [10], in [11] and in [12] was inactive. Moreover, the outcome in experiment [13], in [14], in [15], in experiment [16], in experiment [17] and in experiment [18] was inactive.
Turning to `C=C(C)C(=O)OCCC(F)(F)C(F)(F)C(F)(F)C(F)(F)C(F)(F)C(F)(F)F`, the result in experiment [1], in experiment [2], in [3], in [4], in experiment [5] and in experiment [6] was inactive. The result in experiment [7], in experiment [8], in experiment [9], in experiment [10], in [11] and in experiment [12] was inactive. The result in experiment [13], in experiment [14], in experiment [15], in experiment [16], in [19] and in experiment [17] was inactive. Also, the result in experiment [18] was inactive. For the same compound, the AC50 in experiment [2] is 20 µM (active); in experiment [4], 12.1 µM (active); in experiment [6] it was 13.5 µM (active); in [17], 13.8 µM (active); in [18], 23.2 µM (active).
